From PubChem BioAssay
Hits are enriched below; roughly 12% of the tested compounds scored in any of these assays.
RORgamma inh = ROR gamma (mouse) transcription inhibition; 5.4% of 310,000 active; AID 2551; P51450; Potency, µM (series often up to 53.6 µM), usual class: inhibitors; Drosophila S2 Gal4-RORgamma UAS-luciferase reporter, 20 h; also: nearly all actives have a fitted effect of over 60% in size
Target sequence (P51450 whole entry, looked up, the tested form may be a part): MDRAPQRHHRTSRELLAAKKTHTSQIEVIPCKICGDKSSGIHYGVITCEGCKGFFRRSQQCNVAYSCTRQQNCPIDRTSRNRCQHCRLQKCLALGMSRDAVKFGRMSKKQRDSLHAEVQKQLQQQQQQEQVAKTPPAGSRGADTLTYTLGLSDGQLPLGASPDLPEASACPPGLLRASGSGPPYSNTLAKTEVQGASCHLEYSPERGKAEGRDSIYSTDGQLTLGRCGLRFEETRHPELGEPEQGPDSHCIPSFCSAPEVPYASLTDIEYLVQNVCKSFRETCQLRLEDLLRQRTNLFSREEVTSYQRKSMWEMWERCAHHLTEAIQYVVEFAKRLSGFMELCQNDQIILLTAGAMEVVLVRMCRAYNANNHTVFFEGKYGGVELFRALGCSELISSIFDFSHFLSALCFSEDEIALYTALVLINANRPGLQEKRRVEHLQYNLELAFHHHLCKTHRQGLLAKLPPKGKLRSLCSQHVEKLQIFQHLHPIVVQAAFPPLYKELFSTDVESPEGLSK
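In this cell-based reporter format, copper sulfate (700 uM final) drives Gal4–ROR gamma fusion expression from a metallothionein promoter in Drosophila Schneider cells; compounds preincubated 1 hr, reporter read after 20 hr at ambient temperature.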
ALDH1A1 block = blocks purified human ALDH1A1 activity; Purified ALDH1A1, NADH fluorescence, propionaldehyde substrate; Potency, µM (top dose mostly 75.3 µM), hits mostly inhibitors; 7.3% of 220,000 active; AID 1030; active = well fitted inhibition curve with a large enough effect, not every such curve was filed as active; inconclusive = small, poorly fitted or top-dose-only effect, or another doubt; inactive = no such curve, though single readings can be large or run the other way
VP16 counter = inhibits Gal4-VP16 luciferase reporter, ROR gamma counter-screen. Drosophila S2 Gal4-VP16 UAS-luciferase, luminescence, 20 h. Potency, µM (titrated, usually from 53.6 µM), actives largely listed as inhibitors. 3.5% of 310,000 active. AID 2546;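 also: Gal4-VP16 expression switched on by copper sulfate through the metallothionein promoter; nearly all actives have a fitted effect of over 50% in size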
PLK1 PBD inh = PLK1 (human) polo-box domain binding inhibition | P53350 | Plk1 PBD binding of FITC phosphopeptide, fluorescence polarization | Potency, µM, hits mostly inhibitors | 2.8% of 360,000 active | AID 720504; also: series mostly up to about 57 µM; nearly all actives have a fitted effect of over 65% in size
Sfp PPTase inh = inhibitors of Bacillus subtilis Sfp phosphopantetheinyl transferase; 3.5% of 310,000 active; AID 1490; Biochemical Sfp PPTase activity, qHTS; Potency, µM, most hits filed as inhibitors;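 also: the enzyme is Sfp with the accession as filed and its product quenches rhodamine fluorescence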
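After 15 min at room temperature with compound, 15 nM Sfp received 5 uM rhodamine-CoA plus 12.5 uM BHQ-2-ybbR (50 mM Hepes pH 7.6, 10 mM MgCl2). Rate came from the fluorescence difference over 30 min, ex 525/em 598 nm.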
Hits are given with their value; 0 = inactive; ? = inconclusive; - = not tested or not shown; [ ] = another dose, or the depositor's remark. Unless noted, calls follow the shape of the dose curve; as a rule, active = well fitted curve in the direction sought with a large enough effect; inconclusive = small, poorly fitted or top-dose-only effect, or another doubt; inactive = no such curve, though single readings can be large; an effect the other way counts as inactive or inconclusive.

SMILES	RORgamma inh	ALDH1A1 block	VP16 counter	PLK1 PBD inh	Sfp PPTase inh
CCCCCc1ccc(OCCCC[n+]2ccccc2)c(CCCCC)c1	?	0	0	0	35µM
COC(=O)c1cc(NCc2ccc3c(c2)OCO3)ccc1N1CCOCC1	0	14µM	0	0	0
O=C1NC(=S)SC1=Cc1ccccc1C(=O)O	-	-	-	0	-
COc1ccc2c3c(n(C(=O)OC(C)(C)C)c2c1)C1CC=C(COC(C)=O)CN1CC3 (stereo not drawn)	-	-	-	0	-
COc1ccc(Nc2nc(N)nc(CN3CCC(Cc4ccccc4)CC3)n2)cc1	11µM	0	?	0	0
CC(=O)n1cc([C@H]2C=C(C(=O)NCc3ccccc3)O[C@@H](OCc3ccc(CO)cc3)C2)c2ccccc21	0	15.8µM	0	0	0
CN(CC(=O)Nc1cccc(F)c1)CC(=O)NC(c1ccccc1)c1ccccc1	-	-	-	0	-
CC(OC(=O)CNC(=O)c1ccco1)C(=O)N(C)c1ccccc1 (stereo not drawn)	0	?	0	26.7µM	0
CCn1c(N)c(C(N)=O)sc1=S	?	8.9µM	0	27µM	14µM
CCCn1nnnc1NC(=O)c1cc(Cl)ccc1Cl	1.6µM	?	2.2µM	27µM	0
CCN(CC)CCN(C(=O)c1ccc2c(c1)CCCC2)c1nc2ccc(OC)cc2s1	0	-	0	0	79µM
CC1Cc2ccccc2N1C(=O)CSc1ccccc1 (stereo not drawn)	0	18µM	0	0	0
Cc1cccc(NC(=S)NC2CC3CCCC(C2)N3Cc2cccs2)c1 (stereo not drawn)	5µM	0	?	0	0
O=C(COC(=O)CC1CC2CCC1C2)Nc1cccc(S(=O)(=O)NC2=NCCCCC2)c1 (stereo not drawn)	0	?	0	21µM	0
Cc1ccccc1Cn1cccc1/C=C1/C(=N)N2C=CSC2=NC1=O	?	0	?	0	0
Cc1c(C(=O)N(C)Cc2ccccc2)oc2ccc(S(=O)(=O)N3CCCC3)cc12	?	22.4µM	?	0	0
O=c1c2c(-c3ccccc3)csc2ncn1/N=C/c1cccc([N+](=O)[O-])c1O	20µM	0	0	0	0
O=C(Nc1ccc(N2CCOCC2)c(Cl)c1)c1ccc(Br)o1	?	25.1µM	0	0	0
CCCCOC(=O)C1=C(C)N(C)C(=O)NC1c1cc2c(cc1Br)OCO2 (stereo not drawn)	-	-	-	0	-
Fc1ccccc1/C=N/Nc1ncnc2ccccc12	2.82µM	0	4.47µM	0	0
CCCCCCCCSc1nnc(/N=C/N(C)C)s1	0	0	0	0	0
CCOc1ccc(NC(=S)NC(=O)/C=C/c2ccc(OC)c(OC)c2)c([N+](=O)[O-])c1	1.1µM	0	2.5µM	?	50µM
CC(C)CO/N=C1/C[C@@H](O)[C@@H](O)[C@@H]2[C@@H]3C(=O)N(C4CCCCC4)C(=O)[C@H]3CC[C@@H]12	0[10 µM]	0[13.5 µM]	0[10 µM]	-	0
C=CCn1c(CCC(O)CCCCC)n[nH]c1=S (stereo not drawn)	?	?	0	0	0
O=C1OCCC1Sc1nc2cc(Cl)ccc2n1Cc1ccccc1 (stereo not drawn)	12.6µM	25.1µM	?	0	0
SMILES	RORgamma inh	ALDH1A1 block	VP16 counter	PLK1 PBD inh	Sfp PPTase inh
COCCNC(=O)Cc1c(C)c2c(cc(C)c3c(C(C)(C)C)coc32)oc1=O	0	-	?	0	0
FC(F)Oc1ccccc1/C=N/Nc1nc2ccccc2o1	?	-	?	0	0
Cc1cc(C)nc(-n2nc(C)cc2NC(=O)CN2CCC(C)CC2)n1	?	3.55µM	?	0	0
c1cncc(-c2csc(-c3cccnc3)n2)c1	0	-	0	0	0
O=[N+]([O-])c1c(NCCO)cc(N2CCN(Cc3ccc4c(c3)OCO4)CC2)c2nonc12	0	?	?	0	0
Cc1ccc(S(=O)(=O)Nc2cc(C(=O)NCCN(C)C)ccc2N2CCCCC2)cc1	?	15.8µM	?	0	0
